Laboratory results taken from PubChem BioAssay AID1159580 (chemical genetic matrix, 2015).
In all, about 5,500 compounds went through this assay and about 2,000 (36%) were called active. Inconclusive results (about 18%) are left out. Rule as the data show it: active = normalized growth mostly below about 0.91 (no sharp cut-off); inconclusive = no clear call, values can overlap the other calls; inactive = mostly above about 0.92. The list shows a part of the results.

Test: chemical genetic growth profiling, strain panel (AID 1159580);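 also: tested at 20 µM; growth read once vehicle control cultures reached saturation at 30 °C; 1 = growth at the plate median or of vehicle wells; lower values mean less growth of the strain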
Details: growth OD
[1] = S. cerevisiae deletion strains, locus YAR019C, strain CDC15, active compounds read low
[2] = S. cerevisiae deletion strains, locus YBL105C, strain PKC1, active compounds read low
[3] = S. cerevisiae deletion strains, locus YBR135W, strain CKS1, active compounds read low
[4] = S. cerevisiae deletion strains, locus YBR136W, strain MEC1, active compounds read low
[5] = S. cerevisiae deletion strains, locus YBR160W, strain CDC28, active compounds read low
[6] = S. cerevisiae deletion strains, locus YDL017W, strain CDC7, active compounds read low
[7] = S. cerevisiae deletion strains, locus YDL028C, strain MPS1, active compounds read low
[8] = S. cerevisiae deletion strains, locus YDL101C, strain DUN1, active compounds read low
[9] = S. cerevisiae deletion strains, locus YDL108W, strain KIN28, active compounds read low
[10] = S. cerevisiae deletion strains, locus YDL132W, strain cdc53, active compounds read low
[11] = S. cerevisiae deletion strains, locus YDL214C, strain PRR2, active compounds read low
[12] = S. cerevisiae deletion strains, locus YDR052C, strain DBF4, active compounds read low
[13] = S. cerevisiae deletion strains, locus YDR054C, strain cdc34, active compounds read low
[14] = S. cerevisiae deletion strains, locus YDR226W, strain ADK1, active compounds read low
[15] = S. cerevisiae deletion strains, locus YDR477W, strain SNF1, active compounds read low
[16] = S. cerevisiae deletion strains, locus YER123W, strain YCK3, active compounds read low
[17] = S. cerevisiae deletion strains, locus YER133W, strain GLC7, active compounds read low
[18] = S. cerevisiae deletion strains, locus YFL009W, strain cdc4, active compounds read low
[19] = S. cerevisiae deletion strains, locus YFL029C, strain CAK1, active compounds read low
[20] = S. cerevisiae deletion strains, locus YFR003C, strain YPI1, active compounds read low
[21] = S. cerevisiae deletion strains, locus YFR019W, strain FAB1, active compounds read low
[22] = S. cerevisiae deletion strains, locus YFR028C, strain CDC14, active compounds read low
[23] = S. cerevisiae deletion strains, locus YGR040W, strain KSS1, active compounds read low
[24] = S. cerevisiae deletion strains, locus YGR052W, strain FMP48, active compounds read low
[25] = S. cerevisiae deletion strains, locus YGR092W, strain DBF2, active compounds read low
[26] = S. cerevisiae deletion strains, locus YHR030C, strain SLT2, active compounds read low
[27] = S. cerevisiae deletion strains, locus YHR079C, strain IRE1, active compounds read low
[28] = S. cerevisiae deletion strains, locus YHR082C, strain KSP1, active compounds read low
[29] = S. cerevisiae deletion strains, locus YHR205W, strain SCH9, active compounds read low
[30] = S. cerevisiae deletion strains, locus YIL147C, strain SLN1, active compounds read low
[31] = S. cerevisiae deletion strains, locus YJL095W, strain BCK1, active compounds read low
[32] = S. cerevisiae deletion strains, locus YJL128C, strain PBS2, active compounds read low
[33] = S. cerevisiae deletion strains, locus YJL157C, strain FAR1, active compounds read low
[34] = S. cerevisiae deletion strains, locus YJR016C, strain ILV3, active compounds read low
[35] = S. cerevisiae deletion strains, locus YJR066W, strain TOR1 (second series), active compounds read low
[36] = S. cerevisiae deletion strains, locus YJR066W, strain TOR1, active compounds read low
[37] = S. cerevisiae deletion strains, locus YKL048C, strain ELM1, active compounds read low
[38] = S. cerevisiae deletion strains, locus YKL067W, strain YNK1, active compounds read low
[39] = S. cerevisiae deletion strains, locus YKL101W, strain HSL1, active compounds read low
[40] = S. cerevisiae deletion strains, locus YKL193C, strain SDS22, active compounds read low
[41] = S. cerevisiae deletion strains, locus YKL203C, strain TOR2, active compounds read low
[42] = S. cerevisiae deletion strains, locus YLR113W, strain HOG1, active compounds read low
[43] = S. cerevisiae deletion strains, locus YLR133W, strain CKI1, active compounds read low
[44] = S. cerevisiae deletion strains, locus YLR403W, strain SFP1, active compounds read low
[45] = S. cerevisiae deletion strains, locus YML070W, strain DAK1, active compounds read low
[46] = S. cerevisiae deletion strains, locus YMR001C, strain CDC5, active compounds read low
[47] = S. cerevisiae deletion strains, locus YMR205C, strain PFK2 (second series), active compounds read low
[48] = S. cerevisiae deletion strains, locus YMR277W, strain FCP1, active compounds read low
[49] = S. cerevisiae deletion strains, locus YNL006W, strain LST8, active compounds read low
[50] = S. cerevisiae deletion strains, locus YNL020C, strain ARK1, active compounds read low
[51] = S. cerevisiae deletion strains, locus YNL161W, strain CBK1, active compounds read low
[52] = S. cerevisiae deletion strains, locus YNL183C, strain NPR1, active compounds read low
[53] = S. cerevisiae deletion strains, locus YNL207W, strain RIO2, active compounds read low
[54] = S. cerevisiae deletion strains, locus YNL222W, strain SSU72, active compounds read low
[55] = S. cerevisiae deletion strains, locus YNL307C, strain MCK1 (second series), active compounds read low
[56] = S. cerevisiae deletion strains, locus YOL078W, strain AVO1, active compounds read low
[57] = S. cerevisiae deletion strains, locus YOL136C, strain PFK27, active compounds read low
[58] = S. cerevisiae deletion strains, locus YOR061W, strain CKA2, active compounds read low
[59] = S. cerevisiae deletion strains, locus YOR119C, strain RIO1, active compounds read low
[60] = S. cerevisiae deletion strains, locus YOR231W, strain MKK1, active compounds read low
[61] = S. cerevisiae deletion strains, locus YOR329C, strain SCD5, active compounds read low
[62] = S. cerevisiae deletion strains, locus YPL031C, strain PHO85, active compounds read low
[63] = S. cerevisiae deletion strains, locus YPL153C, strain RAD53, active compounds read low
[64] = S. cerevisiae deletion strains, locus YPL204W, strain HRR25, active compounds read low
[65] = S. cerevisiae deletion strains, locus YPL209C, strain IPL1, active compounds read low
[66] = S. cerevisiae deletion strains, locus YPL256C, strain CLN2, active compounds read low
[67] = S. cerevisiae deletion strains, locus YPR025C, strain CCL1, active compounds read low
[68] = S. cerevisiae deletion strains, locus YPR106W, strain ISR1, active compounds read low
[69] = S. cerevisiae deletion strains, locus YPR111W, strain DBF20, active compounds read low
[70] = S. cerevisiae deletion strains, strain NNK1, active compounds read low
[71] = S. cerevisiae deletion strains, strain TSCII, active compounds read low

Measured: normalized growth

O=[N+]([O-])c1ccc2oc(C(O)c3ccc(-c4ccccc4)cc3)cc2c1 (stereo not drawn)
inactive: [1] 0.989 | [2] 0.976 | [3] 0.978 | [4] 0.975 | [5] 0.985 | [6] 0.979 | [7] 0.987 | [8] 0.975 | [9] 0.969 | [10] 0.996 | [11] 0.84 | [12] 0.982 | [13] 0.995 | [14] 0.999 | [15] 0.849 | [16] 0.805 | [17] 0.863 | [18] 1 | [19] 0.976 | [20] 0.984 | [21] 0.904 | [22] 0.997 | [23] 0.859 | [24] 0.926 | [25] 0.802 | [27] 0.896 | [28] 0.86 | [29] 0.967 | [30] 0.968 | [31] 0.905 | [32] 1.05 | [33] 0.822 | [34] 0.977 | [35] 0.751 | [36] 0.829 | [37] 0.979 | [38] 0.872 | [39] 0.982 | [40] 0.98 | [41] 0.924 | [42] 0.882 | [43] 0.877 | [44] 0.902 | [45] 0.835 | [46] 0.982 | [47] 0.882 | [48] 0.994 | [49] 0.987 | [50] 0.854 | [51] 0.984 | [52] 0.919 | [53] 0.979 | [54] 0.976 | [55] 0.936 | [56] 0.993 | [57] 0.849 | [58] 0.75 | [59] 0.904 | [60] 0.892 | [61] 0.985 | [62] 0.848 | [63] 0.821 | [64] 0.88 | [65] 0.977 | [66] 0.96 | [67] 0.985 | [68] 1 | [69] 1.03 | [70] 0.997 | [71] 0.987
active: [26] 0.786

O=[N+]([O-])c1ccc2oc(C(O)c3cccc(Cl)c3)cc2c1 (stereo not drawn)
inactive: [1] 0.947 | [2] 0.948 | [3] 0.943 | [4] 0.957 | [5] 0.947 | [6] 0.949 | [7] 0.954 | [8] 0.937 | [9] 0.949 | [10] 0.936 | [11] 0.942 | [12] 0.953 | [13] 0.951 | [14] 0.952 | [15] 0.957 | [16] 0.94 | [17] 0.96 | [18] 0.945 | [19] 0.946 | [20] 0.948 | [21] 0.931 | [22] 0.949 | [23] 0.964 | [24] 1.05 | [25] 0.907 | [26] 1.08 | [27] 1.02 | [28] 1.06 | [29] 0.931 | [30] 0.96 | [31] 1.04 | [32] 0.91 | [33] 0.932 | [34] 0.954 | [35] 0.93 | [36] 1.09 | [37] 0.93 | [38] 0.942 | [39] 0.934 | [40] 0.946 | [41] 1.03 | [42] 0.893 | [43] 0.935 | [44] 0.939 | [45] 0.94 | [46] 0.945 | [47] 0.944 | [48] 0.952 | [49] 0.954 | [50] 0.929 | [51] 0.956 | [52] 1.04 | [53] 0.944 | [54] 0.947 | [55] 0.925 | [56] 0.946 | [57] 0.95 | [58] 0.922 | [59] 0.992 | [60] 1.01 | [61] 0.948 | [62] 0.953 | [63] 0.955 | [64] 0.954 | [65] 0.946 | [66] 0.996 | [67] 0.953 | [68] 0.961 | [69] 0.948 | [70] 0.934 | [71] 0.944

O=C(c1ccc(-c2ccccc2)cc1)c1cc2cc([N+](=O)[O-])ccc2o1
inactive: S. cerevisiae deletion strains, locus YAL013W, strain DEP1, active compounds read low 1 | S. cerevisiae deletion strains, locus YBR229C, strain ROT2, active compounds read low 0.993 | [8] 1.02 | S. cerevisiae deletion strains, locus YDR150W, strain NUM1, active compounds read low 0.99 | S. cerevisiae deletion strains, locus YEL061C, strain CIN8, active compounds read low 1.01 | S. cerevisiae deletion strains, locus YGR078C, strain PAC10, active compounds read low 1.01 | [26] 1.01 | S. cerevisiae deletion strains, locus YHR087W, strain rtc3, active compounds read low 1.01 | S. cerevisiae deletion strains, locus YJR043C, strain POL32, active compounds read low 0.997 | S. cerevisiae deletion strains, locus YJR075W, strain HOC1, active compounds read low 1.03 | S. cerevisiae deletion strains, locus YKL190W, strain CNB1, active compounds read low 0.993 | S. cerevisiae deletion strains, locus YLR039C, strain RIC1, active compounds read low 0.986 | S. cerevisiae deletion strains, locus YLR058C, strain SHM2 (second series), active compounds read low 0.993 | S. cerevisiae deletion strains, locus YLR085C, strain ARP6, active compounds read low 1 | S. cerevisiae deletion strains, locus YLR262C, strain YPT6, active compounds read low 0.981 | S. cerevisiae deletion strains, locus YML094W, strain GIM5, active compounds read low 1.07 | S. cerevisiae deletion strains, locus YMR219W, strain ESC1, active compounds read low 1 | S. cerevisiae deletion strains, locus YMR263W, strain SAP30, active compounds read low 1.04 | S. cerevisiae deletion strains, locus YNL153C, strain GIM3, active compounds read low 1.01 | S. cerevisiae deletion strains, locus YNL298W, strain CLA4 (second series), active compounds read low 0.996 | S. cerevisiae deletion strains, locus YNL322C, strain KRE1, active compounds read low 1.01 | S. cerevisiae deletion strains, locus YNR030W, strain Alg12, active compounds read low 1 | S. cerevisiae deletion strains, locus YPL055C, strain LGE1, active compounds read low 1.01 | S. cerevisiae deletion strains, locus YPL241C, strain CIN2, active compounds read low 1.07 | S. cerevisiae deletion strains, locus YPR135W, strain CTF4, active compounds read low 1.12 | S. cerevisiae strains, strain wild type, active compounds read low 0.987
